# Assay outcomes (PubChem)
# Pf Dd2 inh = blocks in vitro growth of P. falciparum Dd2; P. falciparum Dd2 growth, SYBR Green, 72 h; Potency, µM (series often up to 28.9 µM), actives largely listed as inhibitors; 120,000 compounds, 4.3% hits; active means well fitted inhibition curve with a large enough effect; further: nearly all actives have a fitted effect of over 65% in size
#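 Readout: SYBR Green fluorescence, 485 nm excitation, 535 nm emission, after ~16 h lysis at 37C. Before that, Dd2-infected red cells (2.5% hematocrit) grew 72 h with compound, 29 uM top final concentration.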
# Hits are given with their value; 0 = inactive. Many of the other results were omitted from the sample, so hits are more common in it than they were.
SMILES,Pf Dd2 inh
CCOCCNc1ncnc2c1CN(c1ccc(C)cc1)C(=O)CN2C,0
Cc1cc(C)cc(NC(=O)N2CCC3(CCNC(=O)CC3)CC2)c1,0
COc1ccc(NC(=O)CSc2nncn3c2cc2oc(C)cc23)cc1OC,0
Cc1ccc(OC2(C(=O)O)CCN(C(=O)C3CCOCC3)CC2)cc1,0
Cc1ccc(C)c(Nc2cc(C(=O)NCCCN(C)C3CCCCC3)c3ccccc3n2)c1,0
COc1ccc(O[C@H]2COCCN(C(=O)c3cc(C)oc3C(F)(F)F)C2)cc1,0
COc1cccc(CNC(=O)c2cc3c(s2)-c2ccccc2OC3)c1,0
COc1ccc(-c2cc(-c3ccc(F)cc3OC)cn3cncc23)cc1,6.3µM
CCn1ccc(C(=O)NCCc2noc(-c3ccncc3)n2)n1,0
N#C/C(=C\c1c(Oc2ccc(Br)cc2)nc2ccccn2c1=O)c1nc2ccccc2s1,0
C[C@H]1[C@@H]2[C@@H](O)C([C@H](C)C(=O)NCc3cccnc3)CC[C@@]2(C)CC[C@@H]1NC(=O)c1ccc(C#N)cc1 (stereo partly drawn),0
CC1=C[C@@H](CO)[C@H](C(C)C)C[C@H]1CC(=O)N1CCN(c2ccccn2)CC1,0
CCOC(=O)C1CCCN(C(=O)CC(c2ccc3c(c2)OCO3)c2cn(CC)c3ccccc23)C1 (stereo not drawn),7.1µM
CN1CCNc2cc(Nc3ccc(F)cc3)ncc2C1,0
Cc1cccc(C)c1NC(=O)CSc1nc2ccccc2c2nc(CCc3c(C)n[nH]c3C)nn12,0
COCC1CN(S(=O)(=O)c2cccnc2)CC12CCOCC2 (stereo not drawn),0
OC(c1cccc(C(F)(F)F)c1)c1nc(Nc2cccc(Cl)c2)n[nH]1 (stereo not drawn),7.9µM
COc1ccc(CCNC(=O)c2ccc3c(c2)N(Cc2ccccc2F)C(=O)c2ccccc2S3(=O)=O)cc1OC,0
Clc1ccc(CN2CCC(CNc3ncnc4onc(-c5ccc(Cl)cc5)c34)CC2)cc1,4.47µM
Cc1ccc(CCNC(=O)c2cc3c(-c4ccccc4F)nn(C)c3s2)cc1,0
COc1ccc(Cl)cc1NC(=O)N1CCC(CN2CCCCCC2)CC1,0
CC(=O)N1CCN(C(=O)C[C@@H]2CCNC[C@@H]2Cc2cc(-c3ccccc3)on2)CC1,0
CC(C)CC1=NC2(CCN(C(=O)c3ccoc3)CC2)C(=O)N1,0
COc1ccccc1CN1CCC2(CC1)COCCN2C(=O)OCc1ccccc1,0
CCN(Cc1ccccc1)C(=O)CCC[C@@H]1[C@H]2CCCN3CCC[C@@H](CN1C(=O)c1ccccc1)[C@@H]23,2µM
SMILES,Pf Dd2 inh
O=C(Cn1ncc2c3ccccc3n(Cc3cccc(Cl)c3)c2c1=O)N1CCCCCC1,8.9µM
Cc1ccc(CN2CCc3nc(Nc4ccc5c(c4)OCCO5)ncc3C2)cc1,0
COc1ccc(C(=O)N2CCC(N3C(=O)C(O)C34CCCCC4)CC2)cc1F (stereo not drawn),0
CC1=C[C@@H](CN2CCN(c3ncccn3)CC2)[C@H](C(C)C)C[C@H]1Cc1nnc(Cc2c[nH]c3ccccc23)o1,3.5µM
COC(=O)c1ccc(NC(=O)Cn2nc3c(cc2=O)CN(C(C)=O)CC3)cc1,0
COc1ccc(C(=O)N2CCN(C(=O)c3nnn4c3COC(c3ccc(C)cc3)C4)CC2)cc1F (stereo not drawn),0
O=C(NCCc1ccc(Cl)cc1)C1CCc2nnc(-c3ccc(Cl)nc3)n21 (stereo not drawn),4µM
O=C(Nc1ccc2ncnc(N3CCCCC3)c2c1)c1ccccc1Br,0
COc1ccccc1NC(=O)CN1C(=O)CSc2ccc(S(=O)(=O)N3CCCC3)cc21,0
CSc1ccc(-c2nc(CN3CCOC(CCO)C3)c(C)o2)cc1 (stereo not drawn),0
CCCN(C(=O)c1cc2ccc3cccnc3c2[nH]1)c1ccc(F)cc1,0
COc1cccc(C(=O)NC[C@@H]2CC[C@H]3C[C@@H]2C3(C)C)c1,11.2µM
COc1ccc(-n2ncc3c2CC(C)(C)CC3NC(=O)c2cc(C)[nH]n2)cc1 (stereo not drawn),0
CN1Cc2ccccc2NC(=O)C12CCNC2 (stereo not drawn),0
O=C(Cc1ccc(OC(F)(F)F)cc1)N1CC(CNc2cccnc2)C2(C1)CN(c1ccccc1)C2 (stereo not drawn),0
CC(C)NC(=O)N1CCC2(CC1)C(=O)NCN2C(=O)Cc1ccccc1,0
CCCNC(=O)[C@@H]1Cc2c[nH]c3cccc(c23)[C@H](CC(C)C)N1,0
O=C1N(c2ccccc2)c2ccccc2C12CCN(Cc1ccccc1)C2 (stereo not drawn),11.2µM
CC(C)NC(=O)N1C[C@@H](Oc2cccnc2)C[C@H]1C(=O)N1CCCC1,0
O=C(CCC1CCN(S(=O)(=O)c2cccc(F)c2)CC1)NCCCN1CCCC1=O,0
CCC(C)NC(=O)C1CC(c2ccccc2)CN(C(=O)c2ccc(OC)cc2)C1 (stereo not drawn),0
